PubChem BioAssay (NCI)
Compounds without any hit were thinned out: in the full panel of roughly 83,000, 20% have a hit.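 Negative percent growth values reflect cell death: -40 means 40% of the cells present at the start died, and -100 means all died.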 The source made the active and inactive calls. How the source made its calls: active means growth percent below 10; inactive means the rest.

Columns and labels:
Assay in all cases: NCI-60 one-dose screen, 48 h (100 = growth as untreated, 0 = no growth, -100 = all killed)
Details in all cases: 10 µM unless noted
HCT-15 colon = test system: HCT-15 colon
HT29 colon = test system: HT29 colon
SNB-75 CNS = test system: SNB-75 CNS
SNB-19 CNS = test system: SNB-19 CNS
U251 CNS = test system: U251 CNS
PC-3 prostate = test system: PC-3 prostate
SK-MEL-5 melanoma = test system: SK-MEL-5 melanoma
UACC-62 melanoma = test system: UACC-62 melanoma
LOX IMVI melanoma = test system: LOX IMVI melanoma
SK-MEL-28 melanoma = test system: SK-MEL-28 melanoma

Measured: growth

O=C(CSc1nc2ccccc2c(=O)n1CCc1ccccc1)Nc1ccc(S(=O)(=O)Nc2ccc(Cl)nn2)cc1
inactive: HCT-15 colon 92.4% | HT29 colon 117% | SNB-75 CNS 78.7% | SNB-19 CNS 92.2% | U251 CNS 92.9% | PC-3 prostate 89.3% | SK-MEL-5 melanoma 98.6% | UACC-62 melanoma 84.6% | LOX IMVI melanoma 96.1%

CN(C)c1ccc(-c2cc(-c3c[nH]c4ccccc34)nc(N)c2C#N)cc1
inactive: HCT-15 colon 11.9% | HT29 colon 11.3% | SNB-75 CNS 21.1% | SNB-19 CNS 40.7% | U251 CNS 26.5% | PC-3 prostate 37% | SK-MEL-5 melanoma 29.8% | UACC-62 melanoma 42% | LOX IMVI melanoma 11.3%

CCOP(=O)(OCC)OC[C@]12CCC(C)(C)C[C@H]1C1=CC[C@@H]3[C@@]4(C)CC[C@H](OP(=O)(OCC)OCC)C(C)(C)[C@@H]4CC[C@@]3(C)[C@]1(C)CC2
inactive: HCT-15 colon 34.6% | HT29 colon 41.4% | SNB-75 CNS 58.9% | SNB-19 CNS 71.2% | U251 CNS 49.1% | PC-3 prostate 19.3% | SK-MEL-5 melanoma 31.3% | UACC-62 melanoma 53.9% | LOX IMVI melanoma 37.2% | SK-MEL-28 melanoma 78.9%

O=C1[C@@H]2Cc3c([nH]c4ccccc34)[C@H](c3ccc(Br)cc3)N2C(=O)CN1C1CCN(Cc2c(Cl)cccc2Cl)CC1
inactive: HCT-15 colon 89.4% | HT29 colon 84.4% | SNB-75 CNS 66.3% | SNB-19 CNS 92.2% | U251 CNS 96.9% | PC-3 prostate 80% | SK-MEL-5 melanoma 95.6% | UACC-62 melanoma 78.3% | LOX IMVI melanoma 91.7% | SK-MEL-28 melanoma 111%

COc1ccc(C2C(C#N)=C(/N=C/c3ccc(Cl)cc3)Oc3c2sc2c(C)cccc32)cc1 (stereo unspecified)
inactive: HCT-15 colon 18.8% | SNB-75 CNS 29.2% | SNB-19 CNS 27.9% | U251 CNS 14.1% | PC-3 prostate 19.2% | SK-MEL-5 melanoma 27.8% | UACC-62 melanoma 23% | LOX IMVI melanoma 41.6%
active: HT29 colon 1.39%

CN1CCN(c2ccc(Nc3nc(NCCCNS(=O)(=O)c4ccc(Cl)cc4)c4sccc4n3)cc2)CC1
inactive: SNB-75 CNS 19.8% | SNB-19 CNS 39.5% | PC-3 prostate 51.5%
active: HCT-15 colon 6.7% | HT29 colon -69.7% | U251 CNS -11.3% | SK-MEL-5 melanoma -91.1% | UACC-62 melanoma -30.5% | LOX IMVI melanoma -84.6% | SK-MEL-28 melanoma -71.9%

C=CCSC1=NC2C(N(CC)C(=O)N2CC)N1/N=C/C=C/c1ccccc1OC (stereo unspecified)
inactive: HCT-15 colon 50.8% | HT29 colon 70.3% | SNB-75 CNS 70.7% | SNB-19 CNS 79.9% | U251 CNS 74.2% | PC-3 prostate 62.4% | SK-MEL-5 melanoma 65.5% | UACC-62 melanoma 54.6% | LOX IMVI melanoma 68.9%

O=C(CSc1nnc(-c2ccc(Cl)cc2)n1-c1ccccc1)Nc1ccccc1Cl
inactive: HCT-15 colon 76.8% | HT29 colon 67.5% | SNB-75 CNS 65.8% | SNB-19 CNS 82.4% | U251 CNS 61.6% | PC-3 prostate 77.8% | SK-MEL-5 melanoma 95.4% | UACC-62 melanoma 95.7%

N#CC1=C2NCCCNc3oc(nc3C#N)Cc3ccccc3CC(=N1)O2
active: LOX IMVI melanoma 8.01%
inactive: HCT-15 colon 74.8% | HT29 colon 102% | SNB-75 CNS 92% | SNB-19 CNS 93.2% | U251 CNS 96.1% | PC-3 prostate 91.9% | SK-MEL-5 melanoma 99.1% | UACC-62 melanoma 87.5%

Brc1cccc(-c2cc(-c3ccc4c(c3)OC=CO4)[nH]n2)c1
inactive: HCT-15 colon 21.1% | HT29 colon 14% | SNB-75 CNS 27.5% | SNB-19 CNS 48.6% | U251 CNS 29% | PC-3 prostate 54.1% | SK-MEL-5 melanoma 22.8% | UACC-62 melanoma 52.2%

O=C(CSc1nnc(-c2cccs2)n1-c1ccccc1)Nc1ccccc1
inactive: HCT-15 colon 80.3% | HT29 colon 91.1% | SNB-19 CNS 54.1% | U251 CNS 84.3% | PC-3 prostate 83% | SK-MEL-5 melanoma 80.1% | UACC-62 melanoma 67.7% | LOX IMVI melanoma 71.9% | SK-MEL-28 melanoma 76.9%
active: SNB-75 CNS -0.436%

CC(=O)c1c([Si](C)(C)C)c2cc(C#N)ccn2c1C(=O)c1ccc(Br)cc1
inactive: HCT-15 colon 85.1% | HT29 colon 67.8% | SNB-75 CNS 95.1% | SNB-19 CNS 86.9% | U251 CNS 93.2% | PC-3 prostate 76% | SK-MEL-5 melanoma 91.2% | UACC-62 melanoma 74.9% | LOX IMVI melanoma 99.6% | SK-MEL-28 melanoma 92.1%

CCN(CC)CCOc1ccc(C(=C(c2ccccc2)C2CCCC2)c2ccc(OCCN(CC)CC)cc2)cc1
inactive: SNB-75 CNS 10.3% | SNB-19 CNS 14.6% | U251 CNS 20.5% | PC-3 prostate 14.6% | SK-MEL-28 melanoma 29%
active: HCT-15 colon -70.2% | HT29 colon -5.44% | SK-MEL-5 melanoma -82.4% | UACC-62 melanoma -74.7% | LOX IMVI melanoma -56.6%

Cn1cc(C2=C(c3coc4cc(Br)ccc34)C(=O)NC2=O)c2ccccc21
inactive: HCT-15 colon 37.3% | HT29 colon 51.7% | SNB-75 CNS 10.5% | SNB-19 CNS 90.7% | U251 CNS 83.7% | PC-3 prostate 69.3% | SK-MEL-5 melanoma 89.6% | UACC-62 melanoma 60.1% | LOX IMVI melanoma 69.2% | SK-MEL-28 melanoma 88.6%
